Reference: the supplement of paper PMC9694430
Structures can show the parent of a compound that is named as a salt.

Key:
Assay in all cases: thermal shift delta Tm vs DMSO control; higher = stronger stabilization (binding)
Details in all cases: 12.5 µM; protein concentration 2 µM
[1] = test system: LOC_OS01G01410-cb001
Outline: (§1)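 Heating from 25°C to 95°C at 0.05°C/s, fluorescence was recorded for 19.5 μl wells of 2 μM E. coli-expressed, purified rice kinase domain in 100 mM potassium phosphate pH 7.5, 150 mM NaCl, 10% glycerol and 5 × SYPRO Orange with compound in DMSO. Boltzmann fits gave melting temperatures for this differential scanning fluorimetry assay. The shift reported is the mean of three replicates against the DMSO-only protein.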

[2] = test system: LOC_OS01G02750-cb003
Outline: as §1

[3] = test system: LOC_OS01G10900-cb004
Outline: as §1

[4] = test system: LOC_OS01G13800-cb001
Outline: as §1

[5] = test system: LOC_OS01G14860-cb001
Outline: as §1

[6] = test system: LOC_OS01G21960-cb002
Outline: as §1

[7] = test system: LOC_OS01G39600-cb002
Outline: as §1

[8] = test system: LOC_OS01G48390-cb002
Outline: as §1

[9] = test system: LOC_OS01G51400-cb002
Outline: as §1

[10] = test system: T1, LOC_OS01G52050-cb004
T1 sequence (whole entry): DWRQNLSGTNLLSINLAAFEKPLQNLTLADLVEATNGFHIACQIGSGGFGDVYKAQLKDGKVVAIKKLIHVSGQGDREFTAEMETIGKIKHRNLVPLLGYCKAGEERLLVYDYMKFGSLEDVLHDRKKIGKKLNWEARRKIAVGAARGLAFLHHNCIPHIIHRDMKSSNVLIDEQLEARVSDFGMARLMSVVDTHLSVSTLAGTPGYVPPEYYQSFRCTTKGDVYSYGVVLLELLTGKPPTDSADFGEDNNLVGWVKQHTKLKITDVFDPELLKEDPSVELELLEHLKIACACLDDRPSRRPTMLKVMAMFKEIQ
Outline: as §1
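Note: purified Escherichia coli-expressed rice kinase domain construct.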

Row | Structure (SMILES) | thermal shift delta Tm [1] [°C] | thermal shift delta Tm [2] [°C] | thermal shift delta Tm [3] [°C] | thermal shift delta Tm [4] [°C] | thermal shift delta Tm [5] [°C] | thermal shift delta Tm [6] [°C] | thermal shift delta Tm [7] [°C] | thermal shift delta Tm [8] [°C] | thermal shift delta Tm [9] [°C] | thermal shift delta Tm [10] [°C]
1 | Cc1nc(Nc2cnn(C3CCNCC3)c2)nc2c1N(C)C(=O)c1cc3ccccc3cc1N2C | 0.36 | 0.48 | -0.09 | 0.39 | -0.18 | 0.66 | -1.52 | 0.62 | 0.18 | 0.38
2 | CC#CC(=O)N1CCC[C@H]1c1nc(-c2ccc(C(=O)Nc3ccccn3)cc2)c2c(N)nccn12 [Acalabrutinib (ACP-196)] | 0.74 | 0.55 | 0.53 | 0.19 | 0.36 | 0.47 | 0.15 | 0.22 | -0.06 | -0.21
3 | Cc1ncc(-c2ccnc(Nc3ccc(S(C)(=O)=O)cc3)n2)n1C(C)C | 2.46 | 2.34 | 0.85 | 0.21 | 7.5 | 2.32 | 2.92 | 0.66 | 0.48 | 4.34
4 | CN1CC(O)C2=C/C(=N/NC(N)=O)C(=O)C=C21 (stereo unspecified) [Carbazochrome] | 0.3 | 0.81 | -0.04 | -0.31 | 0.31 | 0.23 | 0.14 | -0.01 | 0.5 | -1.17
5 | Cc1ccc(Nc2cc(N[C@@H]3CCCC[C@@H]3N)nnc2C(N)=O)nc1C | 1.14 | 1.56 | 0.34 | 0.15 | 4.3 | 1.71 | 0.06 | 0.5 | 0.36 | 4.19
6 | O=C(O)c1ccc(Nc2ncc3c(n2)-c2ccc(Cl)cc2C(c2c(F)cccc2F)=NC3)cc1 | 1.36 | -0.24 | -0.28 | 0.41 | 0.03 | -0.02 | 0.1 | 0.02 | -0.16 | 0.07
7 | Cc1ccc(NC(=O)Nc2cc(C(F)(F)F)ccc2F)cc1Nc1ccc2c(c1)NC(=O)/C2=C\c1ccc[nH]1 | 0 | 4.91 | -0.66 | 3.11 | 2.49 | 4.16 | 2.94 | 3.2 | – | 4.68
8 | Oc1cc(O)cc(/C=C/c2ccc(O)c(O)c2)c1 [Piceatannol] | 1.39 | 1.52 | 0.74 | 1 | 1.02 | -0.47 | 1.51 | 1.02 | 0.39 | 1.1
9 | CN1CCCN(C(=O)c2cccc(-c3ccc(/C=C4/C(=O)Nc5ccc(Cl)cc54)o3)c2)CC1 | 2.05 | 1.47 | 2.9 | 0.13 | 4.25 | 1.58 | – | 1.96 | 0.12 | 0.58
10 | Nc1[nH]nc2nnc(-c3c(-c4ccccc4)nn4ccccc34)cc12 | 0.52 | 0.34 | 0.36 | 0.24 | 1.87 | 0.45 | -0.05 | 0.56 | 0.19 | 0.56
11 | CCCCCCCCc1ccc(CCC(N)(CO)CO)cc1 [Fingolimod (FTY720) HCl] | -0.88 | 0.17 | -0.2 | -1.96 | -1.24 | -0.97 | – | -0.85 | -1.12 | -0.88
12 | O=c1ccc2ccc(O)c(O)c2o1 [Daphnetin] | 0.85 | – | 0.22 | 0.62 | 0.62 | 1.18 | -0.43 | 0.92 | 0.41 | 0.08
13 | Cn1sc(=O)n(Cc2ccccc2)c1=O | -9.79 | -0.38 | – | 0.24 | -0.11 | 1.01 | 0.5 | 0.64 | 0.21 | -0.28
14 | O=C(NCc1cccc(O)c1)Nc1nc(-c2ccncc2)cs1 | 1 | 1.02 | 0.6 | -0.25 | 1.72 | 1.09 | – | 1.48 | 0.4 | 1.09
15 | NC1(Cc2ccc(Cl)cc2)CCN(c2ncnc3[nH]ccc23)CC1 | 0.45 | 0.58 | -0.03 | 0.07 | 1.34 | 0.89 | 0.46 | 3.31 | 0.45 | 0.94
16 | CO[C@H]1C[C@@H]2CC[C@@H](C)[C@@](O)(O2)C(=O)C(=O)N2CCCC[C@H]2C(=O)O[C@H]([C@H](C)C[C@@H]2CC[C@H](n3cnnn3)[C@H](OC)C2)CC(=O)[C@H](C)/C=C(\C)[C@@H](O)[C@@H](OC)C(=O)[C@H](C)C[C@H](C)/C=C/C=C/C=C/1C [Zotarolimus(ABT-578)] | 0.49 | 0.69 | 0.11 | -0.04 | 0.22 | 1.09 | – | 1.07 | 0.06 | 1
17 | Cc1cc2c(F)c(Oc3ncnn4cc(OC[C@@H](C)OC(=O)[C@H](C)N)c(C)c34)ccc2[nH]1 | 1.74 | 0.78 | 0.61 | 0.4 | 0.52 | 0.54 | 0.75 | 0.96 | -0.47 | -0.05
18 | CN1CCN(c2ccc(Nc3cc(-c4cccc(-n5ccc6cc(C7CC7)cc(F)c6c5=O)c4CO)cn(C)c3=O)nc2)CC1 | 0.08 | -0.04 | 0.34 | -0.27 | 0.17 | 0.86 | – | 0.24 | 0.38 | 0.27
19 | Nc1nccc(Oc2ccc(NC(=O)c3c[nH]cc(-c4ccc(F)cc4)c3=O)cc2F)c1Cl | 1.82 | 5.03 | 3.07 | 0.39 | 5.69 | 1.58 | – | 2.63 | 0.87 | 2.83
20 | C=CC(=O)Nc1cccc(Nc2nc(Nc3ccc(N4CCN(C(C)=O)CC4)cc3OC)ncc2C(F)(F)F)c1 [Rociletinib (CO-1686, AVL-301)] | 1.11 | -0.18 | -0.01 | -0.38 | 0.68 | 0.5 | -0.84 | 1.8 | 0.49 | 0.58

Row | Structure (SMILES) | thermal shift delta Tm [1] [°C] | thermal shift delta Tm [2] [°C] | thermal shift delta Tm [3] [°C] | thermal shift delta Tm [4] [°C] | thermal shift delta Tm [5] [°C] | thermal shift delta Tm [6] [°C] | thermal shift delta Tm [7] [°C] | thermal shift delta Tm [8] [°C] | thermal shift delta Tm [9] [°C] | thermal shift delta Tm [10] [°C]
21 | FC(F)(F)c1ccc(Nc2nc3ccc(Oc4ccnc(-c5ncc(C(F)(F)F)[nH]5)c4)cc3[nH]2)cc1 [Raf265 derivative] | 2.22 | 8.8 | 2.77 | 3.55 | 4.58 | 3.8 | 6.13 | 4.75 | – | 8.78
22 | CS(=O)(=O)CCNCc1ccc(-c2ccc3ncnc(Nc4ccc(OCc5cccc(F)c5)c(Cl)c4)c3c2)o1 [Lapatinib] | 3.23 | 7.61 | 1.97 | 0.94 | 1.79 | 2.25 | 3.93 | 1.79 | 1.92 | 6.04
23 | CC(C)=CC[C@@H](O)C1=CC(=O)c2c(O)ccc(O)c2C1=O [Shikonin] | 5.01 | 17.4 | 9.19 | 2.82 | 7.52 | 1.95 | – | 5.3 | 18.6 | 12.1
24 | Cc1cc(Nc2nc(N[C@@H](C)c3ccc(F)cc3)c(C#N)cc2F)n[nH]1 | 4.59 | 1.83 | 0.46 | -0.07 | 5.09 | 1.28 | 4.3 | 5.61 | 0.07 | 0.63
25 | O=C(O)c1cc(O)c2c(c1)[C@@H]([C@H]1c3cc(C(=O)O)cc(O)c3C(=O)c3c(O[C@@H]4O[C@H](CO)[C@@H](O)[C@H](O)[C@H]4O)cccc31)c1cccc(O[C@@H]3O[C@H](CO)[C@@H](O)[C@H](O)[C@H]3O)c1C2=O [Sennoside B] | 4.96 | 27.3 | 6.66 | 2.08 | 4.72 | 3.52 | – | 4.78 | – | 8.22
26 | COc1cc2nccc(Oc3ccc(NC(=O)Nc4cc(C)on4)c(Cl)c3)c2cc1OC [Tivozanib (AV-951)] | 1.87 | 1.12 | 1.76 | 0.05 | 0.65 | 0.54 | -0.67 | 1.22 | -0.16 | 6.73
27 | CC(C)(C)c1cc(/C=C(\C#N)C(N)=S)cc(C(C)(C)C)c1O [Tyrphostin AG 879] | 2.99 | 5.43 | 4.19 | 2.01 | 2.28 | 1.97 | – | 1.74 | 0.42 | 4.16
28 | O=C(O[C@@H]1Cc2c(O)cc(O)cc2O[C@@H]1c1cc(O)c(O)c(O)c1)c1cc(O)c(O)c(O)c1 [(-)-Epigallocatechin Gallate] | 0.41 | – | -1.77 | 3.77 | 3.47 | 4.17 | 1.4 | 1.57 | 0.81 | 2.23
29 | Cn1c(Nc2ccc(C(F)(F)F)cc2)nc2cc(Oc3ccnc(-c4ncc(C(F)(F)F)[nH]4)c3)ccc21 | 2.71 | 15.5 | 2.13 | 3.67 | 5.02 | 4.72 | 5.68 | 4.18 | – | 6.02
30 | CCn1c(-c2nonc2N)nc2cnc(Oc3cccc(NC(=O)c4ccc(OCCN5CCOCC5)cc4)c3)cc21 | 0.15 | 1.24 | 1.47 | 0.89 | 6.06 | 0.9 | 0.75 | 1.02 | 0.31 | 0.93
31 | COc1cc(-c2cc(-c3ccc(N4CCNCC4)cc3)cnc2C)cc(OC)c1OC | 1.74 | 0.65 | 1.13 | -0.6 | -0.12 | 0.67 | -1.03 | 0.11 | -0.26 | 0.04
32 | Cc1cc(O)c2c(c1)C(=O)c1cccc(O)c1C2=O [Chrysophanic Acid] | -0.01 | -3.42 | 1.45 | 0.25 | 0.31 | 0.83 | – | 1.12 | -0.16 | -0.47
33 | CC(C)(C)c1nc(-c2cccc(NS(=O)(=O)c3c(F)cccc3F)c2F)c(-c2ccnc(N)n2)s1 | 1.54 | 0.76 | 0.26 | 0.08 | 8.58 | 1.84 | -9.31 | 0.37 | 0.33 | 1.56
34 | CCc1ccc(/C=C2/SC(=S)NC2=O)cc1 | 1.69 | 1.03 | 2.03 | 0.53 | 1.38 | 1.74 | – | 0.63 | 0.67 | 1.47
35 | COC(=O)[C@]12CCC(C)(C)C[C@H]1[C@H]1C(=O)C=C3[C@@]4(C)C=C(C#N)C(=O)C(C)(C)[C@@H]4CC[C@@]3(C)[C@]1(C)CC2 [Bardoxolone Methyl] | -2.64 | 0 | -14.8 | -0.32 | -4.11 | -0.25 | – | -0.51 | -7.84 | -10.5
36 | COC(=O)c1ccc2c(c1)NC(=O)/C2=C(\Nc1ccc(N(C)C(=O)CN2CCN(C)CC2)cc1)c1ccccc1 [Nintedanib (BIBF 1120)] | 2.25 | -0.82 | 0.18 | -0.11 | 1.18 | 0.47 | 1.74 | 1.19 | 0.18 | 1.07
37 | Cc1c(NC(=O)c2ccc(C(C)(C)C)cc2)cccc1-c1cn(C)c(=O)c(Nc2ccc(C(=O)N3CCOCC3)cc2)n1 | 0.18 | 0.71 | -1.08 | 0.18 | -0.01 | 0.66 | 2.2 | 0.86 | 0.2 | -0.23
38 | O=C1Nc2ccc(CN3C(=O)CSC3=O)cc2/C1=C/c1cc(CN2CCOCC2)c[nH]1 | 1.25 | 3.61 | 0.75 | 0.08 | 0.42 | 0.16 | 0.49 | 1.28 | 0.13 | 2.79
39 | CC(C)n1nc(-c2cc3cc(O)ccc3[nH]2)c2c(N)ncnc21 [Torkinib (PP242)] | 0.97 | 0.22 | 0.64 | 0.08 | 0.52 | 0.37 | -0.17 | 0.78 | 0.2 | 0.85
